From PubChem BioAssay (NCATS) come the findings set out here.

Test [1] in a line: qHTS assay for small molecule activators of the p53 signaling pathway (AID 651743; active = well fitted activation curve with a large enough effect in the signal ratio, not every such curve was filed as active; the % refers to the signal ratio; also: potency is read from the fitted curve at half-maximal effect; as to activation: series mostly up to about 92 µM; % of control where 0% means no effect). The following applies: HCT-116 p53RE-bla, beta-lactamase FRET ratio, 16 h; activation: stronger effect = higher value. An outline of the steps:
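Screen for p53 pathway agonists uses stably transfected p53RE-bla HCT-116 cells, 4,000 per well, treated 16 h at 37 C with compounds in DMSO.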
In general terms: Quantitative high-throughput screening tests each substance at several concentrations.

Test [2] is described as follows: qHTS assay for small molecule activators of the nuclear factor-kappa B (NF-kB) signaling pathway (AID 651749; active = well fitted activation curve with a large enough effect in the signal ratio; the % refers to the signal ratio; also: series mostly up to about 77 µM; % of control where 0% means no effect). Conditions: NF-kB-bla ME-180 cells, beta-lactamase FRET ratio, 16 h; stronger effect = higher value. An outline of the steps:
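Stably transfected ME-180 line; NF-kB response element upstream of beta-lactamase. Treatment: compound or DMSO, 16 hr. Detection: fluorescent FRET substrate.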

Test [3] in a line: qHTS assay for small molecule disruptors of the mitochondrial membrane potential - 1 hr assay (AID 651754; calls by dose curve; also: % is scaled to controls: 0 for no effect and ±100 for the full control effect; nearly all actives have a fitted effect of over 35% in size). An outline of the steps: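 Steps: seed HepG2 cells and let attach overnight; pin-transfer compound or vehicle; incubate 1 hr at 37C; add Mito-MPS dye for 30 min; read two-channel fluorescence for monomer and aggregate forms.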
A short description of test [4]: qHTS assay for small molecule disruptors of the mitochondrial membrane potential - 5 hr assay (AID 651755; calls by dose curve; also: % is scaled to controls: 0 for no effect and ±100 for the full control effect; nearly all actives have a fitted effect of over 40% in size). An outline of the steps: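 HepG2, 2,000 cells/well, overnight attach; cpd or DMSO 5 hr, 37C/5% CO2; Mito-MPS 30 min 37C; fluor 490/535 + 540/590 nm.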
Test [5] deals with Tumor necrosis factor (Homo sapiens) (UniProt P01375). The test is described as follows: qHTS assay to identify small molecules that stimulate Tumor Necrosis Factor-alpha (TNF-alpha) secretion (AID 651757; active = well fitted curve in the direction sought with a large enough effect in the signal ratio; the % refers to the signal ratio; also: 0% is about no effect). An outline of the steps: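 Secreted TNF-alpha from compound-treated THP-1 cells (17 hrs, 37 C) was quantified with a homogeneous time-resolved fluorescence antibody assay.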

Test [6] addresses Peroxisome proliferator-activated receptor alpha (Homo sapiens) (UniProt Q07869). The test is described as follows: qHTS assay for small molecule agonists of the peroxisome proliferator-activated receptor alpha (PPARalpha) signaling pathway (AID 651778). Also: % of control where 0% means no effect. The following applies: PathHunter PPARalpha complementation, chemiluminescence, 6 h; max response: stronger effect = higher value. An outline of the steps: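 Chemiluminescence from complemented enzyme reported PPARalpha activation in cells after 6 hr of compound treatment at 37 C. The detection reagent was incubated for 60 min at room temperature, and compounds were scored as agonists.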

For test [7], the target named is Nuclear receptor ROR-gamma (Homo sapiens) (UniProt P51449). The test is described as follows: qHTS assay for small molecule antagonists of the retinoid-related orphan receptor gamma (ROR-gamma) signaling pathway (AID 651802). Also: series mostly up to about 92 µM; % is scaled to controls: 0 for no effect and ±100 for the full control effect; nearly all actives have a fitted effect of over 60% in size. A digest of the protocol:
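Antagonism is scored as a fall in luminescence from a RORE-luciferase reporter in CHO cells expressing ROR under a TET-inducible promoter, measured 16hr after doxycycline induction in the presence of compound.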

Test [8] can be described thus: qHTS assay for small molecule agonists of the antioxidant response element (ARE) signaling pathway measured by Nrf2-dependant transcriptional activity (AID 720636; active = well fitted curve in the direction sought with a large enough effect in the repeat runs; an effect the other way counts as inactive or inconclusive; also: % of control where 0% means no effect). A digest of the protocol:
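ARE-luc HepG2 cells carrying an Nrf2-responsive luciferase reporter were plated in medium with 1% dialyzed FBS, left 6 hr at 37 C to attach, then exposed to compound for 16 hr. Luciferase luminescence was read after ONE-Glo addition.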

The nature of test [9]: qHTS assay for small molecule antagonists of the retinoid-related orphan receptor gamma (ROR-gamma) signaling pathway - cell viability counter screen (AID 720652; active = well fitted curve in the direction sought with a large enough effect in the repeat runs; an effect the other way counts as inactive or inconclusive;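 also: series mostly up to about 92 µM; compound exposure lasted 16 hr before ATP read; % is scaled to controls: 0 for no effect and ±100 for the full control effect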). A digest of the protocol: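 Cytotoxicity is quantified via intracellular ATP (CellTiter-Glo luminescence) in doxycycline-induced CHO ROR response element-luciferase reporter cells treated with compound for 16 hr at 37 C, 5% CO2.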

Test [10] can be described thus: qHTS assay for small molecule agonists of the antioxidant response element (ARE) signaling pathway measured by Nrf2-dependant transcriptional activity - cell viability counter screen (AID 720653; active = well fitted curve in the direction sought with a large enough effect in the repeat runs; an effect the other way counts as inactive or inconclusive; also: % is scaled to controls: 0 for no effect and ±100 for the full control effect). The following applies: ARE-bla HepG2 viability, CellTiter-Glo ATP luminescence, 16 h; stronger effect = lower value. An outline of the steps: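 Cytotoxicity counter screen: intracellular ATP quantified by CellTiter-Glo luminescence in the same ARE-bla HepG2 plates, after 16 h compound exposure and a 2 h beta-lactamase substrate step.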

The nature of test [11]: Cell Proliferation Assay against the TMD8 Cell Line (Caspase readout at 8 hrs) (AID 651713). Also: potency is read from the fitted curve at half-maximal effect. A digest of the protocol: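 Percent activity derived from Caspase-Glo signal, DMSO set to 0% and bortezomib (9.2 uM final) to 100%. TMD8 cells were exposed to compound for 8 h in RPMI with 5% FBS.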
In test [12] the target is Tyrosine-protein kinase Yes (Homo sapiens) (UniProt P07947). The test is described as follows: qHTS for small molecule inhibitors of Yes1 kinase: Primary Screen (AID 686947).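 Also: plate controls were DMSO with enzyme for no effect and no-enzyme DMSO wells for full effect; nearly all actives have a fitted effect of over 60% in size.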 A digest of the protocol: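 ADP-Glo luminescence readout; final 4 nM Yes1, 0.1 mM ATP, 0.3 mg/mL poly(E4Y), Tris pH 7.5, MgCl2, DTT, Brij-35. 20 min compound preincubation, 60 min reaction at RT. Normalized to DMSO wells with and without enzyme.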

Test [13] can be described thus: qHTS assay for small molecule agonists of the antioxidant response element (ARE) signaling pathway (AID 651741; active = well fitted activation curve with a large enough effect in the signal ratio; the % refers to the signal ratio; also: potency is read from the fitted curve at half-maximal effect; as to activation: % of control where 0% means no effect). An outline of the steps: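 Seeding 2,000 ARE-bla HepG2 cells per well preceded a 5 h incubation at 37 C/5% CO2 and a 16 h compound exposure at 37 C. Beta-lactamase reporter activity was then quantified by fluorescence after 2 h with LiveBLAzer B/G FRET substrate.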

A short description of test [14]: qHTS assay to identify small molecules that stimulate interleukin-8 (IL-8) secretion (AID 651758; active = well fitted activation curve with a large enough effect in the signal ratio; the % refers to the signal ratio; also: 0% is about no effect). A digest of the protocol:
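Secreted IL-8 measured by TR-FRET sandwich (cryptate and XL665 antibodies) from THP-1 cells exposed to compound overnight (16 hrs, 37 C).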

The nature of test [15]: qHTS assay for environmental chemicals that activate the Aryl hydrocarbon Receptor (AhR) signaling pathway (AID 651777). Also: % of control where 0% means no effect; nearly all actives have a fitted effect of over 15% in size. The following applies: 1A2-DRE human hepatoma cells, luciferase, 24 h; stronger effect = higher value. An outline of the steps:
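Human hepatoma 1A2-DRE cells, stably carrying a dioxin response element and CYP1A2 promoter driving luciferase, were exposed to compounds for 24 hr at 37 C and 5% CO2. Luciferase signal was then read after 30 min One-Glo at room temperature.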

Structures are written as SMILES. Several values for one entry are separate records, joined by “and”; a condition that tells them apart may be missing. Identical values can stand only once. Values without a mark were called inactive. Results filed as inconclusive are left out. Activity calls are given as the source filed them. Unless noted, calls follow the shape of the dose curve; as a rule, active = well fitted curve in the direction sought with a large enough effect; inconclusive = small, poorly fitted or top-dose-only effect, or another doubt; inactive = no such curve, though single readings can be large; an effect the other way counts as inactive or inconclusive.

Chain of Tumor necrosis factor (Homo sapiens) (P01375 whole entry, looked up): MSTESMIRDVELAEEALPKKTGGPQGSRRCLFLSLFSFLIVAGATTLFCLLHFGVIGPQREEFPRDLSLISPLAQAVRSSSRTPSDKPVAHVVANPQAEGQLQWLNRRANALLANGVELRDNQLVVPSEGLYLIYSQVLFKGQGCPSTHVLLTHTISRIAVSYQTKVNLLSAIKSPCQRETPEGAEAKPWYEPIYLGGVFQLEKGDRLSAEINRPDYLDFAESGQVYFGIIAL
Chain of Nuclear receptor ROR-gamma (Homo sapiens) (P51449 whole entry, looked up): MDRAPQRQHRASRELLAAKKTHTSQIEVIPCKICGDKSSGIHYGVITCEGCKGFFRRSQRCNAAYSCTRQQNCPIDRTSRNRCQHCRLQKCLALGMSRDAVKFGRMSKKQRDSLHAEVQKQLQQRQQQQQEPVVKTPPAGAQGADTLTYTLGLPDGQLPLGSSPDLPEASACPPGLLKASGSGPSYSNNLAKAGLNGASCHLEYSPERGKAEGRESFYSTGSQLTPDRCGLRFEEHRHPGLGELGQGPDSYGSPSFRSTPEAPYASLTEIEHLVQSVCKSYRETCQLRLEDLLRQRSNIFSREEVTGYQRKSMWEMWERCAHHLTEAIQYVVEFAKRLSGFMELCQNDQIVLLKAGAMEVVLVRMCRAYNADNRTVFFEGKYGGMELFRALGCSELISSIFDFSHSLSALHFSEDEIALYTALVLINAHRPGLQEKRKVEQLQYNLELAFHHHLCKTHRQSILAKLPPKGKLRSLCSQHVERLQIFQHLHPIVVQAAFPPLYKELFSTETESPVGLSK
Chain of Peroxisome proliferator-activated receptor alpha (Homo sapiens) (Q07869 whole entry, looked up): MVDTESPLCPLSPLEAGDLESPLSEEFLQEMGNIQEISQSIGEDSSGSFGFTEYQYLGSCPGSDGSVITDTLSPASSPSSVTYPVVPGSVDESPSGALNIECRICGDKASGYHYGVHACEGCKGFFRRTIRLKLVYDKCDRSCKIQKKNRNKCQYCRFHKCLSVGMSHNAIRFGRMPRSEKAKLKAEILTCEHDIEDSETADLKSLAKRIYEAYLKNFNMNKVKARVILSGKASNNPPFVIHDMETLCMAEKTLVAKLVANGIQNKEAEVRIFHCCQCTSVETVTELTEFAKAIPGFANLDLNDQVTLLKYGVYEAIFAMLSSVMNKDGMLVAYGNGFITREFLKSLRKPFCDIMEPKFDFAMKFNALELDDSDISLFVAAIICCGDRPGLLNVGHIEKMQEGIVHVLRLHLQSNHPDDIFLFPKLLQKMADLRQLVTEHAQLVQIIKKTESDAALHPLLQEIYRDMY
Chain of Tyrosine-protein kinase Yes (Homo sapiens) (P07947 whole entry, looked up): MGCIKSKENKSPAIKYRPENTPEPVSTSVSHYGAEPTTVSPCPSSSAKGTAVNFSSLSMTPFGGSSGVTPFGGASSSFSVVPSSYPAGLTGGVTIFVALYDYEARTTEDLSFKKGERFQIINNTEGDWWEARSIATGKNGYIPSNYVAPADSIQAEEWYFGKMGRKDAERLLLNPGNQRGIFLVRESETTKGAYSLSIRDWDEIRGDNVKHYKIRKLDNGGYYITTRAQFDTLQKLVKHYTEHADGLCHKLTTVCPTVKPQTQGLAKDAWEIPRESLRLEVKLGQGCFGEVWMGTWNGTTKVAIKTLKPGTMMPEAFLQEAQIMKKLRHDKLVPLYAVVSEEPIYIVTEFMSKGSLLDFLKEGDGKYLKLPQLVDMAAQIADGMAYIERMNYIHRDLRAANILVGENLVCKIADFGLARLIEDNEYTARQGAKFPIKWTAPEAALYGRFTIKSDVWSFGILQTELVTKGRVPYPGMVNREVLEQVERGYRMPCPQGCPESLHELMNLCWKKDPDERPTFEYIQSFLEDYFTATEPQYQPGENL

Consider `CCOC(C)=O`, for which the activation in test [1] was -1.83%; in test [2] it was -0.483%. The compound was classed as inactive in test [3], in [4], in [5], in test [7], in test [8] and in [9]. The max response in [6] was 6.06%; in test [10] it was 1.62%.
Regarding `O=CCCCC=O`, the Potency in test [1] was 35.5 µM (active). Moreover, in test [2], the activation is 3.18%. Also, the result in test [3], in test [4], in [5] and in test [8] was inactive. Moreover, the max response in test [6] is -1.75%; in [10], -17.7%.
As for `O=c1cc(C2=CC=CC3Sc4ccccc4SC23)oc(N2CCOCC2)c1` (stereo unspecified), the Potency in test [11] is 7.43 µM (active). Besides, the Potency result in [12] is “inactive”.
Turning to `CC(O)CO` (stereo unspecified), the Potency entry in test [13] and in test [14] was “inactive” each time. The activation in test [1] was 0.0778% and -3.92%; in [2] it was 3.41% and -1.36%; in test [15], -1.84% and -0.0903%. The compound was called inactive in test [3], in test [4], in test [5], in [7], in [8] and in test [9]. Moreover, the max response in test [6] is 4.63% and -8.84%; in test [10], -5.98% and -4.66%.
`CC(NC(=O)Cc1cc(F)cc(F)c1)C(=O)NC(C(=O)OC(C)(C)C)c1ccccc1` (stereo unspecified): the Potency entry in test [11] and in [12] was “inactive” in each case.
For the compound `C[C@@H]1CCN(C(=O)CC#N)C[C@@H]1N(C)c1ncnc2[nH]ccc12`, the Potency result in test [11] is “inactive”.
On to `CC1=CCC(C(C)(C)O)CC1` (stereo unspecified), for which the results for the activation in test [1], in test [2] and in test [15] were -5.6%, -1.34% and 0.596%, respectively. Also, the max response in [6] is -2.04%; in [10], 3.37%. For the same compound, the call in test [8] was inactive.
Consider `IC(I)I`, for which the Potency in test [13] is 68.6 µM (active). Also, the activation is -2.94% and -3.68% in test [1]; 3.72% in [15]. The result in test [5], in test [8] and in [9] was inactive. Moreover, in [14], the Potency result was “inactive”. In addition, the max response is -6.19% and -2.33% in test [6]; 1.96% and -3.08% in test [10].
